The whole screen tested about 360,000 compounds, of which about 17,000 (4.7%) were called active. Inconclusive results (about 5%) are left out. Shown is part of a subset that was picked to be rich in actives. Unmarked numbers belong to inactive results. Rule as the data show it: active = activity change below about -50%; inconclusive = mostly about -30% to -49%; inactive = weaker than that.
% is scaled to controls: 0 for no effect and ±100 for the full control effect.

The nature of this assay: qHTS for Inhibitors of Inflammasome Signaling: IL-1-beta AlphaLISA Primary Screen. As to conditions: THP-1 LPS/ATP IL-1B secretion, 16 h; at 57.5 µM, stronger effect = lower value. The gist of the method:
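Secreted IL-1B measured by AlphaLISA bead assay after 16 h compound exposure of THP-1 cells; compounds (final up to 57.5 uM) added 1 h before LPS (250 ng/mL) and ATP (1.25 mM) stimulation; lower signal means less secretion.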
For `CCOC(=O)c1ccc2[nH]c(C)c(CN3CCN(C)CC3)c(=O)c2c1`, the activity change is 13.2%.

With `Cc1cc(N2CCOCC2)nc2ccc(NC(=S)N3CCN(Cc4ccccc4)CC3)cc12`, the activity change was -70.6% (active).

For `Nc1nc2c(ncn2[C@@H]2O[C@H](CNCc3ccc(OCCCN4CCOCC4)cc3)[C@@H](O)[C@H]2O)c(=O)[nH]1`, the activity change is 16.8%.

Take `COc1ccc(N)cc1NC(=O)CN1CCOCC1`: the activity change is 3.53%.

As for `CCOC(=O)Cc1csc(NC(=O)CSc2ccc(Br)cc2)n1`, the activity change is 35.1%.

As for `CC1Cc2nc(SCC(=O)Nc3ccccc3F)n(C)c(=O)c2S1` (stereo not drawn), the activity change is 11.4%.

Turning to `COC(=O)c1ccc(Oc2nc(NC(C)C)nc(SC)n2)cc1`, the activity change is 19.1%.

With `O=C(CSc1ncn[nH]1)Nc1ccc(Br)cc1Br`, the activity change is -53.6% (active).

With `c1ccc(-n2nnnc2-c2cccnc2)cc1`, the activity change is -6.19%.

Consider `COc1ccc(NC(=O)C2Cc3c(-c4ccc5c(c4)OCO5)ccnc3O2)cn1` (stereo not drawn), for which the activity change is 22.6%.

`CCC(C)Sc1nc2c(c(=O)[nH]c(=O)n2C)n1CC(O)COc1cccc2ccccc12` (stereo not drawn): the activity change is 23.6%.

For the molecule `Cc1nc(N)sc1N=Nc1c(C)n(C)n(-c2ccccc2)c1=O`, the activity change was 15.5%.

For the molecule `CCOC(=O)N1CCN(C(c2ccnc3ccccc23)c2nnnn2-c2c(C)cccc2C)CC1` (stereo not drawn), the activity change is -14.1%.

On to `O=C(Nc1ccccc1C(=O)N1CCOCC1)c1ccc(Cl)cc1`, for which the activity change is 12.7%.

As to `CC(=O)Nc1cccc(-c2ccnc3c2CC(C)(C(=O)NCc2ccco2)O3)c1` (stereo not drawn), the activity change was 78.5%.

On to `COc1cccc(N(C(=O)c2snc(C(N)=O)c2N)C(C(=O)NCC2CCCO2)c2c[nH]c3ccccc23)c1` (stereo not drawn), for which the activity change was -66.5% (active).

As for `O=S(=O)(NCCCN1CCOCC1)c1ccc(F)c(Cl)c1`, the activity change is -0.644%.

`COC(=O)CSc1nnc(NC(=O)CCc2ccccc2)s1`: the activity change was 12.3%.

Consider `O=C(CO/N=C/c1ccc(OC(F)F)cc1)NCc1ccc(F)cc1`, for which the activity change was -66.2% (active).

Take `O=C(Nc1ccc(N2CCCCC2)cc1)c1cc(S(=O)(=O)N2CCOCC2)ccc1F`: the activity change is -27.8%.

For `CCOc1ccc(S(=O)(=O)N2CCC(C(=O)NCc3ccccn3)CC2)cc1Cl`, the activity change is -5.47%.

Take `CN(C)C(=O)c1coc2nc3ccccc3nc12`: the activity change is 25.5%.

In the case of `CCOC1=C2[C@H]([C@H]3C(=O)N(c4ccccc4)C(=O)[C@H]3C1)[C@@H](c1ccccc1)N(S(=O)(=O)c1ccc(C)cc1)[C@H]2c1ccccc1`, the activity change is 21.6%.

For `Cc1noc(C)c1-c1ccc(C(=O)NCc2ccncc2)c2occc12`, the activity change is 60.8%.

Regarding `CC1CCN(C2=NC(=O)/C(=C/c3cn[nH]c3-c3ccccc3)S2)CC1`, the activity change is -59.2% (active).

On to `CC(C)OC(=O)CC(=O)CC(O)c1cccc([N+](=O)[O-])c1` (stereo not drawn), for which the activity change was 19.7%.

Turning to `O=C(C1=C[C@H](c2coc3ccccc3c2=O)C[C@H](OCc2ccc(CO)cc2)O1)N1CCOCC1`, the activity change was -3.08%.

For `COc1ccc(OC)c(-c2csc(NC(=O)COC(=O)C3CC3)n2)c1`, the activity change was -8.53%.

In the case of `COC(=O)[C@]12CCCCC=C1N(Cc1cccc3ccccc13)C(=O)[C@H](CC(=O)N1CCOCC1)C2`, the activity change was -7.21%.

Regarding `CC(=O)C1=C(O)C(=O)N(c2ccc(S(N)(=O)=O)cc2)C1c1ccccc1F` (stereo not drawn), the activity change was 7.68%.

As to `CCOC(=O)[C@]12CCCC=C1N(CCC1=CCCCC1)C(=O)[C@H](CC(=O)NCCCOC)C2`, the activity change was 60.5%.

With `CC1(C)C(=O)CCC2(C)C1=CCC1C2C(=O)CC2(C)C1CCC2(O)C(=O)CO` (stereo not drawn), the activity change was 15.3%.

`O=C(Nc1ccc(S(=O)(=O)N2CCOCC2)cc1)C1CCN(S(=O)(=O)c2ccc(Cl)cc2)CC1`: the activity change was -6.97%.

Regarding `C/C(=N\Nc1ncc(Cl)cc1Cl)c1ccc(S(=O)(=O)NCc2ccco2)cc1`, the activity change is -9.03%.

Take `CCOc1c(Br)cc(/C=C2\C(=O)N(CCC#N)N=C2C)cc1OC`: the activity change was -62.4% (active).

Regarding `COc1cc2c(cc1OC)CN(C(C)C(=O)Nc1cccc(S(=O)(=O)N3CCOCC3)c1)CC2` (stereo not drawn), the activity change was -4.78%.

Consider `Cc1cc(OCC(=O)Nc2nccs2)c2c(C)c(C)c(=O)oc2c1`, for which the activity change is 6.37%.

With `COC(=O)c1ccc2nc(-c3cccc(Br)c3)c(Cc3ccc(OC)cc3C)n2c1`, the activity change is 2.21%.

As for `O=C1c2ccccc2-c2ccccc2NC1O` (stereo not drawn), the activity change is 7.09%.

With `Cc1ccc(-c2nc(-c3ccncc3)no2)c(C)c1`, the activity change is -25.6%.

Regarding `COC(=O)c1ccc(N2CCOCC2)c(NC(=O)c2ccc3c(c2)OCCO3)c1`, the activity change was 18.4%.

On to `COc1cc(OC)c(C(=O)NNC(=O)c2ccc(NS(=O)(=O)c3cccs3)cc2)cc1OC`, for which the activity change is -0.853%.

For `CCN(CC)CCOc1ccc2c(c1)C(=NNC(=O)c1ccccn1)c1cc(OCCN(CC)CC)ccc1-2`, the activity change is -56.2% (active).

Regarding `CC(C)CCN1C(=O)c2ccc(C(=O)Nc3cccc(S(N)(=O)=O)c3)cc2C1=O`, the activity change is -61% (active).

On to `CC1CCCCC1NC(=O)/C(C#N)=C/C=C/c1ccccc1[N+](=O)[O-]` (stereo not drawn), for which the activity change is -103% (active).

On to `CCOC(=O)CCc1c(C)c(C#N)c2[nH]c3ccccc3n2c1=O`, for which the activity change was -90.1% (active).

Regarding `C/C(=C\C(=O)c1cccnc1)Nc1ccc(C)c(C)c1`, the activity change is -17.1%.

On to `COc1ccc(NS(=O)(=O)c2ccc(NC(=S)NC(=O)/C=C/c3ccc(C)cc3)cc2)nn1`, for which the activity change is -26.8%.

For the molecule `O=c1c2c(nc3n1CCCCC3)sc1c(O)cccc12`, the activity change is 24.7%.

As for `C/C(CC1CC(C)(C)OC1=O)=N/Nc1nc(-c2ccccc2)cs1` (stereo not drawn), the activity change was -54.9% (active).

As for `Cc1c(NC(=O)C(=O)N/N=C/c2cccs2)c(=O)n(-c2ccccc2)n1C`, the activity change was -21.9%.

With `CC(C)NC(=O)C1(C)CCCCCN1C(=O)c1ccc(-c2ccccc2)cc1` (stereo not drawn), the activity change is -2.6%.

Take `Cc1nc2nc3c(cn2n1)C(=O)CC(c1ccccc1)C3` (stereo not drawn): the activity change was 20.9%.

Regarding `CCOc1ccc(S(=O)(=O)N2CCN(C(=S)NCC3CCCO3)CC2)cc1` (stereo not drawn), the activity change was 8.09%.

With `CC(=O)OCC(=O)C1(O)CCC2C3CC(C)C4=CC(=O)CCC4(C)C3C(O)CC21C` (stereo not drawn), the activity change is -59.6% (active).

On to `Cc1cccc(N2CCN(c3ccc(NC(=O)/C=C\C(=O)O)cc3)CC2)c1`, for which the activity change was -21.2%.

Take `CCCCNC(=O)CCn1c(=O)c2ccccc2n(Cc2cc(C)ccc2C)c1=O`: the activity change was -9.41%.

For `Cc1ccccc1-c1ccc2c(c1)O[C@@H](CN(C)Cc1ccc(C(=O)O)cc1)[C@@H](C)CN([C@H](C)CO)S2(=O)=O`, the activity change is 20.6%.

As to `Cc1cccc(CN2CCN(C3CN(Cc4cn(Cc5cc(C)cc(C)c5)nn4)S(=O)(=O)C3)CC2)c1` (stereo not drawn), the activity change is -18.8%.

As to `CCOC(=O)C1C(=O)NC(N2CCN(c3ccccc3)CC2)=NC1c1ccco1` (stereo not drawn), the activity change is -8.04%.

As to `CC1(c2cccc([N+](=O)[O-])c2)CC(C)(C)N(C(=O)c2ccccc2)c2ccccc21` (stereo not drawn), the activity change was -2.13%.

As to `C=CCC1(CC=C)CCCN1C(=O)c1cc(COc2ccc(-n3cncn3)cc2)on1`, the activity change was -59.7% (active).

With `CN(C)CCCN(C(=O)c1ccc(S(=O)(=O)N2CCCCCC2)cc1)c1nc2cc3c(cc2s1)OCCO3`, the activity change was -66.5% (active).

`CC1=NN(c2cccc(Cl)c2)C(=O)C12CC(C)=C(C)CS2` (stereo not drawn): the activity change is -78.4% (active).

In the case of `COc1ccc(N/C=C(\C2OC(=O)c3ccccc32)[N+](=O)[O-])cc1` (stereo not drawn), the activity change is -0.0924%.

For `CCOc1cc(/C=N/NC(=O)c2c(C)nc3ccc(Cl)cn23)ccc1O`, the activity change was 11.7%.

For the molecule `CC1(C)CC(=O)C2=C(C1)N=C1SCCC(=O)N1C2c1ccc(C(F)(F)F)cc1` (stereo not drawn), the activity change was 0.519%.

For `COc1ccccc1NC(=O)c1cc(Cl)nnc1Cl`, the activity change was -97.2% (active).

In the case of `CC(=O)Nc1cccc(-c2cc(NC=O)c3ncc(-c4ccc(F)c(Cl)c4)n3c2)c1`, the activity change was 18.8%.

In the case of `CCOC(=O)N1CCN(C(=O)C[C@@H]2C[C@@]3(C(=O)OC)CCCCC=C3N(CCC3=CCCCC3)C2=O)CC1`, the activity change was -20.9%.

For `CCn1c(=O)c2ccccc2n(CC(=O)N2CCCc3ccccc32)c1=O`, the activity change is -0.244%.

With `COc1ccc(C(NC(=O)C2CCN(CCCc3ccccc3)CC2)c2cccs2)cc1` (stereo not drawn), the activity change was -24%.

For `CCOC(=O)c1c(Cc2ccc(Cl)cc2)c[nH]c1C`, the activity change was -74.6% (active).

As to `CC(C)CCn1cnc2c1c(=O)n(CC(=O)NC(N)=O)c(=O)n2Cc1ccccc1`, the activity change is -1.43%.

In the case of `O=C(NCc1cccnc1)C(=O)Nc1nc(-c2ccccc2)cs1`, the activity change was 17.3%.

Regarding `CC(=O)Nc1ccc(CNc2nc(NCCN(C)C)nc3cc(-c4ccccc4)sc23)cc1`, the activity change was -108% (active).

As to `CC1=NOC(=O)/C1=C\c1ccccc1`, the activity change was 11.9%.

Consider `CC(=O)c1cccc(-c2cnc3c(NC=O)cc(-c4ccc(N(C)C)cc4)cn23)c1`, for which the activity change is 51.7%.

On to `CCc1cc(C(N)=O)c(NC(=O)c2ccc(OC)cc2)s1`, for which the activity change is -102% (active).

For `Cc1cccc[n+]1CC(=O)c1ccccc1`, the activity change is 22.7%.

On to `CC(=O)N[C@H]1[C@H]([C@H](O)[C@H](O)CO)OC(C(=O)O)=C[C@@H]1O`, for which the activity change was 1.96%.

Regarding `COc1ccccc1CNCc1cccs1`, the activity change was 10.3%.

`O=C(NCC(=O)N1CCN(c2ccccc2F)CC1)c1cccs1`: the activity change is 16.6%.

With `CSc1ncnc2c1ncn2CCCNCc1cccs1`, the activity change was 19.3%.

`CCCOC1CCCN(C(=O)c2cc(COc3cncc(Cl)c3)on2)C1` (stereo not drawn): the activity change was 0%.

For the molecule `C/C(CC(=O)Nc1ccc(Cl)cc1)=N\NC(=O)C(=O)NCCO`, the activity change was 11.5%.

`CN(C)c1ccc(/C=C/C(=O)c2ccc(C(C)(C)C)cc2)cc1[N+](=O)[O-]`: the activity change is -95.8% (active).

Turning to `CSc1nc2ccc(NC(=O)c3c(F)cccc3F)cc2s1`, the activity change is -101% (active).

Take `O=C(Nc1ccc(N2CCN(C(=O)c3ccccc3)CC2)c(Cl)c1)c1ncn[nH]1`: the activity change was -4.07%.

Consider `COc1ccc(/C=C2\SC(=S)N(CCC(=O)N3CCOCC3)C2=O)cc1OC`, for which the activity change is -10.5%.

With `CSC1=NCCN1C(=O)c1ccc(S(=O)(=O)N2CCOCC2)cc1`, the activity change is 2.64%.

Consider `COc1cccc(C(=O)Nc2ccc3nc4n(c(=O)c3c2)CCCCC4)c1`, for which the activity change was 5.21%.

As to `CSCCC(NC(=O)COc1ccccc1)C(=O)OCc1ccc(Cl)cc1` (stereo not drawn), the activity change was 6.8%.

Turning to `O=C(NCc1cccnc1)c1cc(C2CCCN(C(=O)CCCc3ccccc3)C2)on1` (stereo not drawn), the activity change is 24.4%.

`CCOc1ccc(NC(=O)c2nc(SCC)ncc2Cl)cc1`: the activity change is -0.255%.

With `CC1(C(=O)Nc2ccccc2Br)CCN1C(=O)CC1CC1` (stereo not drawn), the activity change is 13.2%.

With `COc1ccc(-c2coc3c(C(=O)NC(C)C)cccc23)c(C)c1`, the activity change was -10.6%.

For the molecule `COc1ccc(CCN=C2SCC(=O)N2Cc2ccccc2)cc1OC`, the activity change is -10.8%.

(Values after PubChem BioAssay AID743279 (National Center for Advancing Translational Sciences (NCATS), 2014).)
